Measurements: PubChem BioAssay (Tox21)
Records with an inconclusive call do not appear. Where a call stands in place of a potency, no number is given. Activity calls are given as the source filed them. Unless noted, calls come from the whole dose curve; as a rule, active = well fitted curve in the direction sought with a large enough effect in the repeat runs; inconclusive = weak or mixed curves; inactive = no such curve, though single readings can be large; an effect the other way counts as inactive or inconclusive.

Key:
[1] = qHTS assay to identify small molecule antagonists of the estrogen related receptor (ERR) signaling pathway from Tox21 library - cell viability counter screen (AID 1224834); note: nearly all actives have a fitted effect of over 30% in size
Method in brief: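 In this quantitative HTS format, ERR cells receive compounds in DMSO and are incubated for 17.5 h at 37 C. Live-cell protease activity is then detected with CellTiter-Fluor.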

[2] = molecular target: Luciferin 4-monooxygenase (Photinus pyralis) (UniProt P08659); assay: qHTS assay to identify small molecule inhibitors of firefly luciferase (AID 1224835); note: series mostly up to about 120 µM; nearly all actives have a fitted effect of over 25% in size
Method in brief: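 Quantitative HTS format; KM concentrations of both substrates. Purified P. pyralis FLuc activity quantified from luminescence images.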

[3] = molecular target: Nuclear receptor subfamily 1 group I member 3 (Homo sapiens) (UniProt Q14994); assay: qHTS assay to identify small molecule antagonists of the constitutive androstane receptor (CAR) signaling pathway (AID 1224838); note: nearly all actives have a fitted effect of over 40% in size; note: potency is the fitted concentration of half-maximal effect
Method in brief: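 CITCO-stimulated (50 nM final) HepG2 cells stably transfected with hCAR and CYP2B6-2.2kb luciferase were exposed to compounds at 15 concentrations for 24 h at 37 C/5% CO2. A luciferase reagent was added and luminescence recorded after 30 min.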

[4] = molecular target: Nuclear receptor subfamily 1 group I member 3 (Homo sapiens) (UniProt Q14994); assay: qHTS assay to identify small molecule agonists of the constitutive androstane receptor (CAR) signaling pathway (AID 1224839);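 note: HepG2 cells stably carrying human CAR and a CYP2B6 luciferase reporter; series mostly up to about 92 µM; nearly all actives have a fitted effect of over 15% in size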
Method in brief: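 Readout: firefly luciferase luminescence via ONE-Glo. System: HepG2 double-stable for hCAR and CYP2B6-2.2kb. Conditions: 15-point compound titration, PK11195 at 0.75 uM final, 24 h incubation.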

[5] = qHTS assay to identify small molecule antagonists of the estrogen related receptor signaling pathway with the pleiotropic PPARgamma coactivator (PGC) from Tox21 10K library - cell viability counter screen (AID 1224840; active = well fitted cell-killing curve with a large enough effect in the repeat runs, not every such curve was filed as active; note: nearly all actives have a fitted effect of over 40% in size)
Method in brief: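 Viability counter screen, PGC/ERR cells: 17.5 h compound exposure at 37 C, CellTiter-Fluor fluorescence endpoint.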

[6] = qHTS assay to identify small molecule antagonists of the estrogen related receptor signaling pathway with the pleiotropic PPARgamma coactivator (PGC) from Tox21 10K library (AID 1224841; call rule not given here; note: potency is the fitted concentration of half-maximal effect; actives are mostly falling curves and most rising ones were filed inactive; nearly all actives have a fitted effect of over 50% in size)
Method in brief: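 In the PGC/ERR line, DMSO solutions of test chemicals are pin-delivered to 2,000 cells/well six hours after dispensing. Following eighteen hours' incubation, One-Glo reagent is added and luminescence recorded.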

[7] = qHTS assay to identify small molecule agonists of the estrogen related receptor signaling pathway with the pleiotropic PPARgamma coactivator (PGC) from Tox21 10K library (AID 1224842); note: nearly all actives have a fitted effect of over 15% in size
Method in brief: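 PGC/ERR reporter cells (NTP line) were seeded 2,000 per well, rested 6 h at 37 C/5% CO2, then pin-dosed with compounds in DMSO for 18 h at 37 C; luciferase read by One-Glo luminescence after 30 min at room temperature.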

[8] = molecular target: Thyrotropin receptor (Homo sapiens) (UniProt P16473); assay: qHTS assay to identify small molecule agonists of the thyroid stimulating hormone receptor (TSHR) signaling pathway (AID 1224843; calls by dose curve; note: nearly all actives have a fitted effect of over 45% in size)
Method in brief: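 Compounds are titrated over 15 concentrations, in triplicate, onto TSHR-HEK293 cells seeded at 800/well. Plates sit 30 min at room temperature before cAMP-d2 and anti-cAMP cryptate are added; signal is read after a further hour.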

[9] = qHTS assay to identify small molecule agonists of the constitutive androstane receptor (CAR) signaling pathway - cell viability counter screen (AID 1224836); note: series mostly up to about 92 µM; nearly all actives have a fitted effect of over 45% in size
Method in brief: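 Double-stable HepG2 hepatoma cells (hCAR plus CYP2B6-2.2kb) are treated for 23 h at 37 C with test compounds in 15-point concentration series. PK11195 at 0.75 uM final is co-added. Cell viability is quantified by CellTiter-Fluor.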

[10] = qHTS assay to identify small molecule antagonists of the constitutive androstane receptor (CAR) signaling pathway - cell viability counter screen (AID 1224837); note: series mostly up to about 92 µM; nearly all actives have a fitted effect of over 45% in size
Method in brief: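 In quantitative HTS format, compounds at 15 concentrations were applied to HepG2 cells double-transfected with hCAR and CYP2B6-2.2kb under 50 nM CITCO stimulation; live-cell protease activity was read after 23 hr via CellTiter-Fluor.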

Nuclear receptor subfamily 1 group I member 3 (Homo sapiens), sequence (Q14994 whole entry, looked up): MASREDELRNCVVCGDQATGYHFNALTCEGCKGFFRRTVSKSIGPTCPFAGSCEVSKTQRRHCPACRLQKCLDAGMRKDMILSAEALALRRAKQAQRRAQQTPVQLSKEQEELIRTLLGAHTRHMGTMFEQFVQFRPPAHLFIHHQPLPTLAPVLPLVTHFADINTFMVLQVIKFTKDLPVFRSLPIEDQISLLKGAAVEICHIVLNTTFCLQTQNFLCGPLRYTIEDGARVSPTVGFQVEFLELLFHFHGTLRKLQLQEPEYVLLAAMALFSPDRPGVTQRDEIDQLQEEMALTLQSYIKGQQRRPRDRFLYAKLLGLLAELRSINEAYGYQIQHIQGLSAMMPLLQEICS
Thyrotropin receptor (Homo sapiens), sequence (P16473 whole entry, looked up): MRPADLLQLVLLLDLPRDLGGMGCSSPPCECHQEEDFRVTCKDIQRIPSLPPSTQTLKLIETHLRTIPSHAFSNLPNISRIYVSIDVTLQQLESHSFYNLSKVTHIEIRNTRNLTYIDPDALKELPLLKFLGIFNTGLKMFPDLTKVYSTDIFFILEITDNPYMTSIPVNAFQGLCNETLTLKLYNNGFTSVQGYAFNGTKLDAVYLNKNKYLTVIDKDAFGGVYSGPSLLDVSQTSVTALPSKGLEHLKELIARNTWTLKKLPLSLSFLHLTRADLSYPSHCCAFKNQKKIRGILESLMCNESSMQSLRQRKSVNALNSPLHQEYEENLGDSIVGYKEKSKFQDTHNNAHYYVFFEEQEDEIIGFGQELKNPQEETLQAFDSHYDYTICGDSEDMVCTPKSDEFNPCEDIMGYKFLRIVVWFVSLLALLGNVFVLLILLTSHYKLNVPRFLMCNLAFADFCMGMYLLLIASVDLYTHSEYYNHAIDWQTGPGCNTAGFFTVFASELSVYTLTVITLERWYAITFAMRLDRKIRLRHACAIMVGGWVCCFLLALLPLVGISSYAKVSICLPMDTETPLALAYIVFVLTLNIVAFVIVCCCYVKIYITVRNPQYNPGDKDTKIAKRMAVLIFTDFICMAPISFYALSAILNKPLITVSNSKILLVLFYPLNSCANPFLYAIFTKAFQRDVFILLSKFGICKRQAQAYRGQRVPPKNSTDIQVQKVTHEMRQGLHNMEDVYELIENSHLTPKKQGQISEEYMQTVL
Luciferin 4-monooxygenase (Photinus pyralis), sequence (P08659 whole entry, looked up): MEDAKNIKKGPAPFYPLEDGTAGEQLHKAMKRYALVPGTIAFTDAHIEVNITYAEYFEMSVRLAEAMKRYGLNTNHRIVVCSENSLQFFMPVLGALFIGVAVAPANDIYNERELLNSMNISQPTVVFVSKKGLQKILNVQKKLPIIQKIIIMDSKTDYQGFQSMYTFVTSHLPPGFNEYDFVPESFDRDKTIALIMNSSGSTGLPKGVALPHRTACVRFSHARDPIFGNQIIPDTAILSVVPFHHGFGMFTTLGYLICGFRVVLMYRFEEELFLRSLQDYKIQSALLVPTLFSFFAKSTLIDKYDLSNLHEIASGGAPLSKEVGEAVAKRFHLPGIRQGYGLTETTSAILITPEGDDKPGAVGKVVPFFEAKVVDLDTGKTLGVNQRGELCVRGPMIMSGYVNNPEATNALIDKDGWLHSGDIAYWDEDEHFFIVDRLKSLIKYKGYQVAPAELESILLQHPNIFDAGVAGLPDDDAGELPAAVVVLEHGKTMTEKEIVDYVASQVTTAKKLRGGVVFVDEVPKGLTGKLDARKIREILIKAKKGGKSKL

Compound	Potency [1]	Potency [2]	Potency [3]	Potency [4]	Potency [5]	Potency [6]	Potency [7]	Potency [8]	Potency [9]	Potency [10]
CCOC(=O)CS	inactive	inactive	56 µM (active)	inactive	inactive	14.1 µM (active)	inactive	inactive		
C=CC(C)(O)CC/C=C(\C)CCC=C(C)C (stereo unspecified)	inactive								inactive	
CN1CCN(c2c(F)cc3c(=O)c(C(=O)O)cn(CCF)c3c2F)CC1	inactive				inactive			inactive	inactive	inactive
CCN(O)CC	inactive		inactive	inactive	inactive				inactive	inactive
